Test [1] concerns the target Calcium and integrin-binding protein 1 (Homo sapiens) (UniProt Q99828). As to the kind of experiment: Primary qHTS for Identification of Calcium Integrin Binding Protein 1 (CIB1) Competitor (AID 1508620).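 Also: GST tagged CIB1 binding a fluorescein labelled alphaIIb integrin peptide tracer; top concentration of the series differs between compounds; % is scaled to controls: 0 for no effect and ±100 for the full control effect.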 Conditions: CIB1-GST / FITC-alphaIIb peptide fluorescence polarization; series mostly up to 57.7 µM. The method, boiled down:
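Fluorescence polarization competition: GST-tagged CIB1 (1 uM final) preincubated with compound 15 min at room temperature, then FITC-labelled alphaIIb peptide (100 nM final) added. After 15 min at room temperature, polarization read at Ex 480/Em 540.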
A general note: In qHTS, concentration-response curves come from the screen itself.

The target in test [2] is Cytochrome P450 2D6 (Homo sapiens) (UniProt P10635). Kind of test: Cytochrome P450 family 2 subfamily D member 6 (CYP2D6) small molecule antagonists: luciferase biochemical (cell-free) qHTS assay (AID 1645840; active = well fitted curve in the direction sought with a large enough effect in the repeat runs; an effect the other way counts as inactive or inconclusive; also: nearly all actives have a fitted effect of over 55% in size; also: potency is read from the fitted curve at half-maximal effect; as to activity change, negative = inhibition: % is scaled to controls: 0 for no effect and ±100 for the full control effect). Conditions: P450-Glo CYP2D6 enzyme, luciferin luminescence, 1 h; series mostly up to 57.4 µM. The method, boiled down: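 P450-Glo luminescent screen: recombinant CYP2D6 enzyme–proluciferin substrate mix preincubated with compound 10 min at room temperature, then NADPH regeneration added for 1 h at room temperature. Detection reagent added for 20 min; luciferin light read as relative luminescence units.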

For test [3], the target named is Cytochrome P450 2C9 (Homo sapiens) (UniProt P11712). Kind of test: Cytochrome P450 family 2 subfamily C member 9 (CYP2C9) small molecule antagonists: luciferase biochemical (cell-free) qHTS assay (AID 1645842; active = well fitted curve in the direction sought with a large enough effect in the repeat runs; an effect the other way counts as inactive or inconclusive; also: nearly all actives have a fitted effect of over 55% in size; also: potency is read from the fitted curve at half-maximal effect; as to activity change, negative = inhibition: % is scaled to controls: 0 for no effect and ±100 for the full control effect). Conditions: P450-Glo CYP2C9 enzyme assay, luciferin luminescence; series mostly up to 57.4 µM. In a few lines:
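Luminescence, after 20 min with luciferin detection reagent, reflected CYP2C9 turnover during a 1 h NADPH-driven reaction at 37C. Enzyme-substrate mix contained 0.4% bovine serum albumin and was preincubated with compound 10 min at room temperature.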

Test [4] can be described thus: Primary qHTS for inhibitors of nuclear receptor binding SET domain protein 2 (NSD2) in an isogenic RCH-ACV NSD2 p.E1099K mutant (9B) (AID 1645876). Also: nearly all actives have a fitted effect of over 70% in size. Also: potency is read from the fitted curve at half-maximal effect. Conditions: RCH-ACV NSD2 E1099K (9B) viability, CellTiter-Glo, 72 h; series mostly up to 44.9 µM.
Test [5] in a line: Primary qHTS for inhibitors of nuclear receptor binding SET domain protein 2 (NSD2) in an RCH-ACV wild type WT cells (2C) (AID 1645877). Also: nearly all actives have a fitted effect of over 70% in size. Also: potency is read from the fitted curve at half-maximal effect. Conditions: RCH-ACV (leukaemia line) NSD2 WT (2C) viability, CellTiter-Glo, 72 h; series mostly up to 44.9 µM.
For test [6], the target named is Catechol O-methyltransferase (Homo sapiens) (UniProt P21964). Kind of test: Confirmatory Screen for Target Class Profiling of Small Molecule Inhibitors of Methyltransferases (AID 1745852; calls by dose curve; as to activity change, negative = inhibition: % is scaled to controls: 0 for no effect and ±100 for the full control effect). Conditions: MTase-Glo luminescence, SAH detection, recombinant enzyme; measured here: COMT max response; stronger effect = lower value.
The target in test [7] is Guanidinoacetate N-methyltransferase (Homo sapiens) (UniProt Q14353). The description is as above. Conditions: MTase-Glo luminescence, SAH detection, recombinant enzyme; activity change, negative = inhibition: at 57.3 µM (top of the series) unless noted.
The target of test [8] is Nicotinamide N-methyltransferase (Homo sapiens) (UniProt P40261). The test is described as above. Conditions: MTase-Glo luminescence, SAH detection, recombinant enzyme; measured here: NNMT max response; stronger effect = lower value.
The target in test [9] is Phenylethanolamine N-methyltransferase (Homo sapiens) (UniProt P11086). The description is as above. Conditions: MTase-Glo luminescence, SAH detection, recombinant enzyme; measured here: PNMT max response; stronger effect = lower value.
Test [10] deals with Cytochrome P450 3A4 (Homo sapiens) (UniProt P08684). Kind of test: Cytochrome P450 family 3 subfamily A member 4 (CYP3A4) small molecule antagonists: luciferase qHTS assay (AID 1645841; active = well fitted curve in the direction sought with a large enough effect in the repeat runs; an effect the other way counts as inactive or inconclusive; also: nearly all actives have a fitted effect of over 45% in size). The settings on record: P450-Glo CYP3A4 enzyme assay, luciferin luminescence; series mostly up to 57.4 µM. The method, boiled down:
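P450-Glo CYP3A4 enzyme with proluciferin substrate preincubated 10 min with compound at room temperature, then NADPH regeneration 1 h. Luciferin detection reagent added for 20 min; luminescence recorded. Ketoconazole positive control.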

Inconclusive results are not listed. The source made the active and inactive calls. Unless noted, calls follow the shape of the dose curve; as a rule, active = well fitted curve in the direction sought with a large enough effect; inconclusive = small, poorly fitted or top-dose-only effect, or another doubt; inactive = no such curve, though single readings can be large; an effect the other way counts as inactive or inconclusive.

The source of these data is PubChem BioAssay (NCATS).

Chain of Cytochrome P450 2D6 (Homo sapiens) (P10635 whole entry, looked up): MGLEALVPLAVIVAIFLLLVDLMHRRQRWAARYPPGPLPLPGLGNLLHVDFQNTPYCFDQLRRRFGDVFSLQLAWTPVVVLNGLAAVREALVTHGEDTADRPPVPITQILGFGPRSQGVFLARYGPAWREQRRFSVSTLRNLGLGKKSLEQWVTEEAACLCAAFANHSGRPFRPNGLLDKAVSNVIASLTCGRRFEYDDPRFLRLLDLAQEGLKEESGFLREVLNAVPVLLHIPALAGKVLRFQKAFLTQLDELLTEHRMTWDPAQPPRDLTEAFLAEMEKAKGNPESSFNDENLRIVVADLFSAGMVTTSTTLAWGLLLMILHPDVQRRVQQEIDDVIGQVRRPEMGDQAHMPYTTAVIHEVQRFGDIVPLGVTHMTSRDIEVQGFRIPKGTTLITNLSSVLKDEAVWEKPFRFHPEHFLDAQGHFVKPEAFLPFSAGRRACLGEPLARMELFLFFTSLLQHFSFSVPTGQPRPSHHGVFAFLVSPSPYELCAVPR
Chain of Calcium and integrin-binding protein 1 (Homo sapiens) (Q99828 whole entry, looked up): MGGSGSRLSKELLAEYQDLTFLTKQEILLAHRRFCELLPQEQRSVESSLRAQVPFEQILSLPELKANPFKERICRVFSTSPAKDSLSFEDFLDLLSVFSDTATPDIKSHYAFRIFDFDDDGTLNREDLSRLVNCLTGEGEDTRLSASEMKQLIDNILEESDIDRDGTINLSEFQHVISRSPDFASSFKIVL
Chain of Cytochrome P450 2C9 (Homo sapiens) (P11712 whole entry, looked up): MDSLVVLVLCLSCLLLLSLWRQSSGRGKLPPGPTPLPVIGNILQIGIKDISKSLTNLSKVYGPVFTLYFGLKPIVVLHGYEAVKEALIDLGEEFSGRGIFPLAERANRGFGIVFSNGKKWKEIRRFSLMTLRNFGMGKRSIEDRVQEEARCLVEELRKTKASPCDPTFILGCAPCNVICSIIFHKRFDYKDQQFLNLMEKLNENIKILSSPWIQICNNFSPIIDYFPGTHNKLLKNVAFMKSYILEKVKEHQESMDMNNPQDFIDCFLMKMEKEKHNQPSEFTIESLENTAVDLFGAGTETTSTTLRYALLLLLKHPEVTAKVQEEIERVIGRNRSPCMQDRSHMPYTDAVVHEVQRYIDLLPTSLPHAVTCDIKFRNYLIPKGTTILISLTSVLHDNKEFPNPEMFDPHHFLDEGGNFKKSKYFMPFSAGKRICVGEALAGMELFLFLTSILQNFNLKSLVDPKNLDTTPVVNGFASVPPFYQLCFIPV
Chain of Phenylethanolamine N-methyltransferase (Homo sapiens) (P11086 whole entry, looked up): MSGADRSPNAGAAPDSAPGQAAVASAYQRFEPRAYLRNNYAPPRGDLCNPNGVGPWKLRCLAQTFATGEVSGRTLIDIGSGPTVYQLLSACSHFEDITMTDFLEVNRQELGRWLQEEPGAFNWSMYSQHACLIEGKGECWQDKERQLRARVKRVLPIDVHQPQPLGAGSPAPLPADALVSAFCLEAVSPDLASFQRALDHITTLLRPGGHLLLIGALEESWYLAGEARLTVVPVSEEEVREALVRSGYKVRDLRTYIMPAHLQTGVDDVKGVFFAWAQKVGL
Chain of Catechol O-methyltransferase (Homo sapiens) (P21964 whole entry, looked up): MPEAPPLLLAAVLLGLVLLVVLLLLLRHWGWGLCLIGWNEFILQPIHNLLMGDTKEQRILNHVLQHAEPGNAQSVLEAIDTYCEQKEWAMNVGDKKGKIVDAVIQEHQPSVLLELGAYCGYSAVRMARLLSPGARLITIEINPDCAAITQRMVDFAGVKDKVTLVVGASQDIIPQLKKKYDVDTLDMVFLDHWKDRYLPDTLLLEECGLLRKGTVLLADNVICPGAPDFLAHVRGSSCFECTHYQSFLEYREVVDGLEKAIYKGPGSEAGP
Chain of Nicotinamide N-methyltransferase (Homo sapiens) (P40261 whole entry, looked up): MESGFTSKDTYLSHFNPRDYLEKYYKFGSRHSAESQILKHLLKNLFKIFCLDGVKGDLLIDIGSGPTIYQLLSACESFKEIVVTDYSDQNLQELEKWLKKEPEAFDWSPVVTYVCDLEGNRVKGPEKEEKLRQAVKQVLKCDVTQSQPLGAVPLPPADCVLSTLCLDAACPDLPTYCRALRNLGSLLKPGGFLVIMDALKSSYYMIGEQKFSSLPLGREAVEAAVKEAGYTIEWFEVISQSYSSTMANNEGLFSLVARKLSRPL
Chain of Cytochrome P450 3A4 (Homo sapiens) (P08684 whole entry, looked up): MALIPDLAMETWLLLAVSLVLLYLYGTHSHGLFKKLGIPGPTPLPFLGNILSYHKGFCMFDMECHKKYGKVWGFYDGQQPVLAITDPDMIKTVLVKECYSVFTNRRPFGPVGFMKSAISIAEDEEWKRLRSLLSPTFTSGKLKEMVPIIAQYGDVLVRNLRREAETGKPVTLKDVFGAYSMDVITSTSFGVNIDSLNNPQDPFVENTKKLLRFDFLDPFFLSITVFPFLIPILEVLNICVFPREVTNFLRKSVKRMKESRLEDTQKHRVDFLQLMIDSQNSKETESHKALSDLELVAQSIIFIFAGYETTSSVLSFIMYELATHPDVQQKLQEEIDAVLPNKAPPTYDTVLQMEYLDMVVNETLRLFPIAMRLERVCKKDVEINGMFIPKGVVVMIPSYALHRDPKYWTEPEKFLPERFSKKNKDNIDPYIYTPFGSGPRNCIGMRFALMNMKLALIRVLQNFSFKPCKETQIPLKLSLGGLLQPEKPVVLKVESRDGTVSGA

Regarding `COc1ccc(-n2[nH]c3c(cnc4ccccc43)c2=O)cc1`, the Potency entry in test [1], in test [2], in test [3], in test [4] and in test [5] was “inactive” throughout.
For `CC1(C)CC=C(C#Cc2ccccc2)c2cc(/C=C/c3ccc(C(=O)O)cc3)ccc21`, the Potency result in test [1] and in test [4] was “inactive” in each case. In addition, the Potency in [3] is 19 µM (active).
On to `O=C(O)Cn1nnc(-c2ccc(CN(CCCCOc3ccc(CN4CCCC4)cc3)CCc3ccccc3)cc2)n1`, for which the Potency entry in test [1], in test [4] and in [5] was “inactive” in each case. Also, the Potency in test [2] was 12 µM (active). For the same compound, the activity in test [6] was -3.03%; in test [8] it was -1.13%; in test [9], 0.559%. Also, in test [7], the activity change, negative = inhibition was 0%.
Take `CCOC(=O)c1ccc(NC2CCCCC2)c(N)c1`: the Potency entry in [1] was “inactive”. Moreover, the Potency in test [3] was 5.35 µM (active).
Consider `FC(F)(F)c1nnc2c(Sc3ccccc3)nc3ccc(Cl)cc3n12`, for which the Potency entry in [1] and in test [2] was “inactive” throughout. The Potency in [4] is 4.09 µM (active); in test [5] it was 3.65 µM (active).
Consider `CC1(C)CC=C(c2cnc3ccccc3c2)c2cc(C(=O)Nc3ccc(C(=O)O)cc3)ccc21`, for which, in test [1], the Potency result was “inactive”. The Potency in [3] is 21.3 µM (active).
As for `COC(=O)[C@H](Cc1ccc([N+](=O)[O-])cc1)NC(=O)c1cccc2ccccc12`, the Potency entry in test [1], in test [4] and in test [5] was “inactive” throughout. The Potency was 2.13 µM (active) in test [2] and 3.79 µM (active) in test [3].
Regarding `COc1cnc(-c2ccc(Cn3c(CC(C)(C)C(=O)O)c(SC(C)(C)C)c4cc(OC[C@@H]5Cc6ccccc6N5C(C)=O)ccc43)cc2)nc1`, the Potency entry in [1] and in [2] was “inactive” throughout. The Potency in test [3] was 12 µM (active). In addition, the values for the activity in test [6], in test [8] and in test [9] were -6.21%, -11.1% and -8.45%, respectively. Moreover, the activity change, negative = inhibition in test [7] is -3.63%.
As for `NC(N)=NCCC[C@H](NC(=O)c1sccc1NS(=O)(=O)c1cccc2nsnc12)C(=O)O`, the Potency result in [1], in [2] and in test [4] was “inactive” each time.
On to `Cc1onc(-c2c(Cl)cccc2Cl)c1CC(=O)NCc1ccc(OCC(F)(F)F)nc1`, for which the Potency result in test [1] was “inactive”. For the same compound, the Potency in test [3] is 2.39 µM (active).
Take `COc1ccc(Oc2c(Cl)cnn(C3c4ccccc4-c4ccccc43)c2=O)cc1`: the Potency entry in [1] and in [4] was “inactive” each time. In addition, the Potency in test [3] was 9.52 µM (active).
As for `O=C(OC(C(F)(F)F)C(F)(F)F)N1CCN(Cc2cccc(Oc3ccccc3)c2)CC1`, the Potency entry in [1] was “inactive”. Also, the Potency in [3] is 19 µM (active).
For `O=C(NC1Cc2ccccc2N(C[C@@H](O)CO)C1=O)c1cc2cc(Cl)sc2[nH]1` (some centres not stated) the same measures were “inactive” and 21.3 µM (active).
In the case of `CC(C)NC(=O)c1ccc(C#Cc2ccncc2)cn1`, in [1], the Potency result was “inactive”. Also, the Potency in test [3] is 0.601 µM (active).
In the case of `CCNC(=O)C1CC(F)(c2ccc(CN3CCCC3)c(F)c2)C1` (configuration not stated), the Potency result in [1], in [10], in test [3], in [4] and in [5] was “inactive” in each case.
For `CCCCC(=O)N1c2ccccc2NC2=C(C(=O)CCC2)C1c1ccccc1Cl` (configuration not stated), the Potency entry in test [1] is “inactive”. Further, the Potency in [3] was 12 µM (active).
`Cc1[nH]c2ccccc2c1CC(=O)N[C@@H](Cc1ccccc1)C(=O)N(C)c1ccccc1`: the Potency entry in test [1] and in test [5] was “inactive” in each case. In addition, the Potency in [2] is 16.9 µM (active); in [3], 9.52 µM (active).
As for `Fc1ccc(-c2c3cccc(C(F)(F)F)c3nn2Cc2ccc(F)cc2Cl)cc1`, the Potency entry in [1], in test [2], in [4] and in test [5] was “inactive” each time.
Regarding `CCCNCCOc1ccc(NC(=O)c2c[nH]c3c2C(=O)CCC3)cc1F`, the Potency result in test [1] and in test [3] was “inactive” throughout.
Take `COc1cnc(-n2cnc(C)n2)c2[nH]cc(C(=O)C(=O)N3CCN(C(=O)c4ccccc4)CC3)c12`: the Potency result in test [1], in test [2], in [4] and in [5] was “inactive” throughout.
`CC(C)c1c(NC(=O)Nc2ccc(Cl)cc2)c(=O)n(-c2ccccc2)n1C`: the Potency result in test [1], in test [4] and in test [5] was “inactive” in each case. Further, in test [2], the Potency was 12 µM (active).
On to `CC(C)(C)NS(=O)(=O)c1ccc(-c2ccc3[nH]nc(N)c3c2)cc1`, for which the Potency entry in test [1] was “inactive”. Further, the Potency in [3] is 13.5 µM (active).
